# Bioassay records as filed in PubChem.
# Only some compounds are listed: those with a hit (about 12% of all), similar ones and a draw of the others.
# L major viab: Leishmania major promastigote growth inhibition, primary screen; Leishmania major promastigotes, resazurin fluorescence viability; inhibition, % at 10 µM; 200,000 compounds, 9% hits; AID 1063, 2008; in the data active = inhibition above about 50%;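 note: promastigotes grown with compound for 44 hours at 28 °C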
# CHOP inhibitor: inhibitors of CHOP promoter induction, primary screen, cell-based, unfolded protein response, luciferase reporter | CHO-K1 CHOP-promoter luciferase, tunicamycin-induced, 15-18 h | inhibition, % at 10 µM | 220,000 compounds, 3.8% hits;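 active = compounds that reduced the stress-induced luciferase reporter signal by more than about 70% of percent inhibition, limit read from the data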
# WT yeast gro inh: growth inhibition of WT strain, primary screen, mitochondrial fusion inhibitor project, WT and mutant strains, chemical genetic | mitochondrial fusion phenotypic screen | 190,000 compounds, 2.1% hits | inhibition, % at 10 µM; in the data active = inhibition above about 58%; tested in S. cerevisiae
# Arbovirus anti: antivirals against arbovirus infection, primary screen, cell-based, full library, 10K replicate subset; arbovirus infection cell-based antiviral screen; inhibition, % at 10 µM; 200,000 compounds, 0.37% hits; in the data active = inhibition above about 30%
# A number is an active result; - = inactive; . = no result shown.
SMILES,L major viab,CHOP inhibitor,WT yeast gro inh,Arbovirus anti
COC(=O)c1ccc(S(=O)(=O)NCc2ccccn2)n1C,.,-,.,.
Cc1ccccc1C(=O)Nc1ccccc1N1CCCCC1,-,88,-,-
Cc1ccc(Nc2nc3nonc3[nH]c2=O)cc1Cl,-,-,64,-
CCOCCCNC(=O)c1ccc2c(c1)N=C(CC)c1cc(Br)ccc1S2,-,-,-,-
COC(=O)c1c(C(=O)OC)n(CCCN)c2ccc(C)cc12,59,-,.,-
Cc1cc(O)ccc1N1C(=O)c2cccc3cc([N+](=O)[O-])cc(c23)C1=O,88,-,-,-
CCc1ccccc1NC(=S)NCCSc1ccc(Cl)cc1,-,-,81.2,-
Cc1ccc(Nc2nc(CSc3n[nH]c(N)n3)cs2)cc1,.,-,.,.
CCCCN1C(=O)N(C)C2NC(=S)NC21 (centres undefined),.,-,.,.
COc1ccccc1NC(=S)N(Cc1ccco1)Cc1cc2cc(C)cc(C)c2[nH]c1=O,85,-,-,-
O=C(COc1ccccc1)N(Cc1ccccc1)c1nc(-c2ccccc2)cs1,-,-,-,-
CCOC(=O)CC1C(=O)NCCN1S(=O)(=O)c1ccc(Cl)cc1Cl (centres undefined),-,-,-,-
CN1CCN(c2nc(-c3ccccc3)nc(-c3ccccc3)c2C#N)CC1,-,-,73,-
O=C(Nc1ccccc1N1CCOCC1)c1cc(-c2ccco2)nc2ccccc12,-,-,-,-
Oc1c(C(c2ccccc2Cl)N2CCCC2)ccc2cccnc12 (centres undefined),100,102,-,-
CCOCCn1c(SCc2ccc(C)cc2)nc2c1c(=O)[nH]c(=O)n2C,-,-,-,-
CC(=O)Nc1nc2ccccc2n1CCOc1ccccc1,-,-,-,-
Cc1cc(C(=O)CSc2cccc[n+]2[O-])c(C)n1-c1ccc(OC(F)F)cc1,.,-,.,.
COc1ccc(CCn2c(SCC(=O)Nc3cc(C)on3)nc3ccccc3c2=O)cc1OC,-,-,-,-
NC[C@H](O)c1ccc(O)c(O)c1,.,-,.,.
O=C(/C=C/c1ccc(Cl)cc1Cl)N(Cc1ccc(Cl)cc1)C1CCS(=O)(=O)C1 (centres undefined),87.8,79.2,59.4,-
O=C(NNc1cccc(Cl)c1)c1cccnc1Oc1ccccc1,.,-,.,.
C#Cc1ccc([C@@H]2C=C(C(=O)O)O[C@H](OCc3ccc(CO)cc3)C2)cc1,-,-,-,-
COc1ccc(OC)c(S(=O)(=O)Nc2c(C)cccc2C)c1,-,-,-,-
CC(=O)Nc1cccc(C(=O)/C=C/c2ccc(/C=C/C(=O)c3cccc(NC(C)=O)c3)cc2)c1,80,-,-,-
SMILES,L major viab,CHOP inhibitor,WT yeast gro inh,Arbovirus anti
Cc1ccccc1OCCC(=O)OCC(=O)Nc1cc(S(=O)(=O)N2CCOCC2)ccc1Cl,-,-,-,-
C=CCn1c(SCc2cccc3ccccc23)nnc1-c1cccnc1,50.4,-,-,-
CCn1c(C)cc(/C=C2/NC(=O)N(CC(=O)Nc3cccc(C)c3)C2=O)c1C,-,-,-,-
CCOC(=O)c1c(NC(=O)c2ccco2)n(C2CCCCC2)c2nc3ccccc3nc12,99.7,-,-,-
COc1ccc(-c2[nH]ncc2CNCCc2ncccc2C)cc1F,-,-,-,-
CCCCOc1ccccc1C1C(C(=O)OC)=C(C)N(C)C(C)=C1C(=O)OC,87.7,-,-,-
O=C(Nc1ccc(Br)cc1)C(c1ccccc1)c1ccccc1,-,83,-,-
COC(=O)Nc1ccc(S(=O)(=O)N2CCC(C(=O)N(C)C3CCCCC3)CC2)cc1,-,-,-,30
COC(=O)CNC(c1ccccc1)c1cc(Br)ccc1NC(=O)CCN1CCOCC1 (centres undefined),99.8,-,-,-
COC(=O)[C@@]1(Cc2ccc(OC)cc2)[C@H]2c3cc(C(=O)N(C)C)n(CCc4ccc(OC)c(Br)c4)c3C[C@H]2CN1C(=O)c1ccccc1,62.3,-,-,-
CCCOc1ccc(C(=O)CCN2CCN(C(=O)OCC)CC2)cc1,96,-,-,-
COC(=O)c1ccc(NC(=O)CN2CCN(c3ccccc3)CC2)cc1,-,-,-,-
COc1cc2c(cc1OC)C(c1cccs1)N(C(=O)c1ccc(S(=O)(=O)N(C)C)cc1)CC2 (centres undefined),.,-,.,.
CCCCCSc1nc2c(c(=O)[nH]c(=O)n2C)n1C,-,-,-,-
COC(=O)c1c(NC(NC(=O)C(C)C)C(Cl)(Cl)Cl)sc2c1CCCC2 (centres undefined),-,-,77,-
Cc1cccc(N2CCN(C(=O)CCCn3c(=S)[nH]c4cc5c(cc4c3=O)OCO5)CC2)c1C,64,-,-,-
CSc1ccc(CN2CCN(CCC(C)C)C(CCO)C2)cc1 (centres undefined),78,-,-,-
Cc1ccc(C2(CCNCc3ccc(N(C)C)cc3)CCOC(C(C)C)C2)cc1 (centres undefined),100,-,-,-
Cc1cc(C)cc(NC(=O)CSCc2nc3c(nnn3Cc3ccc(F)cc3)c(=O)[nH]2)c1,-,.,.,.
Cc1ccc(OCC(=O)Nc2ccc(C)c(S(=O)(=O)N3CCCCC3)c2)c([N+](=O)[O-])n1,-,-,-,-
CN1CCN(CCCN2c3ccccc3Sc3ccc(Cl)cc32)CC1,100,-,94,-
COCCC1CCCCN1Cc1cn(-c2ccccc2)nc1-c1ccc2c(c1)OCO2 (centres undefined),-,-,-,-
Cc1ccc(C(=O)/C=C/c2cn(CC(O)CN3CCOCC3)c3ccccc23)cc1 (centres undefined),52.9,-,-,-
CNCCCOc1ccc(C)cc1Br,-,-,-,-
Cc1cc(C)c2c(N=CN(C)C)c(C(=O)N3CCN(c4ncccn4)CC3)sc2n1,-,-,-,-
SMILES,L major viab,CHOP inhibitor,WT yeast gro inh,Arbovirus anti
O=C(N/N=C/c1ccc2c(c1)OCO2)c1sc2cc(Cl)ccc2c1Cl,-,-,-,-
COc1ccc(C2NC(=O)N(C)C3=C2C(=O)CC(C)(C)C3)cc1OC (centres undefined),-,-,-,-
Cc1ccc(-c2cc(C(F)F)n3ncc(C(=O)N4CCN5CCCC5C4)c3n2)cc1 (centres undefined),55,-,66,-
Cc1[nH]c2ccccc2c1C(=O)NS(=O)(=O)Nc1ccc(Cl)cc1,-,-,-,-
COc1cc(/C=C/C(=O)c2ccc(F)cc2)cc(OC)c1OC,100.0,-,-,-
CC(C)(CS(=O)(=O)[O-])NC(=O)CC[N+](C)(C)CCO,-,-,-,-
CN1CCN(NS(=O)(=O)c2ccc(Cl)s2)CC1,55,-,-,-
CCOC(=O)CC1=NN(c2ccccc2)C(=O)C1,-,-,-,-
COc1ccc(CCNc2oc(COc3ccccc3F)nc2C#N)cc1,-,87,-,-
CCC(C)(C)n1nnnc1CN1CCc2ccccc21,-,-,-,-
CCCCNC(=S)Nc1ccc2nc3n(c(=O)c2c1)CCCCC3,51,-,-,-
